In PubChem BioAssay AID540359 (Broad Institute, 2011):
Potency and affinity values are given separately. The source made the active and inactive calls. No rule for the calls is given here.

Each compound was assayed against UDP-galactopyranose mutase (Mycobacterium tuberculosis (strain ATCC 25618 / H37Rv)) (UniProt P9WIQ1) (assay: UDP galactopyranose mutase inhibitors, Mycobacterium tuberculosis, cherry pick dose confirmation (AID 540359)). Details: purified UGM enzyme, plate reader activity; series mostly up to 50 µM; activity change, negative = inhibition: at the top concentration.
UDP-galactopyranose mutase (Mycobacterium tuberculosis (strain ATCC 25618 / H37Rv)), sequence (P9WIQ1 whole entry, looked up): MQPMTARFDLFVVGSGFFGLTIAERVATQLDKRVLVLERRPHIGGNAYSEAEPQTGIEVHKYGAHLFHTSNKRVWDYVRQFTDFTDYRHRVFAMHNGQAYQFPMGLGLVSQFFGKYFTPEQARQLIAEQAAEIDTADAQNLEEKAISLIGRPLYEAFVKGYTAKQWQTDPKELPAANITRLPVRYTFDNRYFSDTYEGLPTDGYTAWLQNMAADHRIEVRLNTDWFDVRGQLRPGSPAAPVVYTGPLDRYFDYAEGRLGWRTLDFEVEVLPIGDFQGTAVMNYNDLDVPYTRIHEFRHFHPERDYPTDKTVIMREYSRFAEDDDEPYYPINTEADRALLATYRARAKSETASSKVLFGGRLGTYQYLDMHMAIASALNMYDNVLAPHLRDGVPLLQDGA

Row | SMILES | activity change, negative = inhibition
1 | O=C(N=c1ccn(-c2nc3ccccc3nc2NS(=O)(=O)c2ccc(Cl)cc2)cc1)c1cccs1 | 21.6% (inactive)
2 | C=CCn1ccc(=NC=C(C#N)C#N)c2ccccc21 | -3.63% (inactive)
3 | Cc1c(C(=O)N2CCOCC2)sc(NC(=O)CCl)c1C#N | 0.121% (inactive)
4 | COc1cccc2c(=O)cn[nH]c12 | -12.8% (inactive)
5 | Cc1nn(-c2ccccc2)c(Cl)c1C(=O)NCC1CCCO1 (stereo not drawn) | -0.88% (inactive)
6 | CN(CC(=O)NC1CC1)S(=O)(=O)c1ccc(Br)cc1 | -4.54% (inactive)
7 | O=C(OCc1ccc(Br)cc1)c1cnc(Cl)c(Cl)c1 | -1.03% (inactive)
8 | COc1cc(N2CCCC2)c(OC)cc1/C=C(/C#N)c1ccc(Br)cc1 | -9% (inactive)
9 | COc1ccc(/C=C/C(=O)OCC(=O)NC2CCCCCC2)cc1OC | -0.651% (inactive)
10 | COc1ccccc1NC(=O)C1CCN(S(=O)(=O)c2cccs2)CC1 | -1.77% (inactive)
11 | CCCC(=O)Nc1ccc(Cc2ccc(NC(=O)CCC)c(C(=O)O)c2)cc1C(=O)O | -4.98% (inactive)
12 | NC(=O)c1c(NC(=O)C2COc3ccccc3O2)sc2c1CCN(Cc1ccccc1)C2 (stereo not drawn) | -1.94% (inactive)
13 | CCc1ccc2c(c1)C(c1ccc([N+](=O)[O-])cc1)=NNC(c1ccc(Br)cc1)=N2 | -5.73% (inactive)
14 | Cc1cc(C)c(S(=O)(=O)n2c([N+](=O)[O-])cnc2C)cc1C | -15.6% (inactive)
15 | CCOc1ccc(C(=O)NC(=S)Nc2cccnc2)cc1 | -1.97% (inactive)
16 | O=c1[nH]c(=O)n(-c2ccc(F)cc2)c(O)c1/C=C1\C=Nc2ccccc21 | 14.2% (inactive)
17 | COc1cc2c3nnc(-c4ccccc4)c-3cn(Cc3ccccc3F)c2cc1OC | -5.43% (inactive)
18 | CCOc1ccc(/C(CCC(=O)O)=N/NC(=O)c2cccc(S(=O)(=O)Nc3ccccc3OC)c2)cc1 | -6.3% (inactive)
19 | CCN(CC)CCCNC(=O)c1cc(Sc2nnc(C)s2)nc2ccccc12 | -0.597% (inactive)
20 | O=S(=O)(c1ccccc1)N(CC1CO1)c1cc(Cl)ccc1Cl (stereo not drawn) | -0.131% (inactive)
21 | COc1ccc(N(CC(=O)N/N=C/c2ccc(-c3ccc([N+](=O)[O-])cc3)o2)S(=O)(=O)c2ccc(C)cc2)cc1 | 0.687% (inactive)
22 | COc1ccccc1NC(=O)c1sc2nc(Cc3ccccc3)cc(C(F)(F)F)c2c1N | -21.8% (inactive)
23 | CCC1=NN2C(=N)/C(=C\c3cccn3-c3ccc(OC)cc3)C(=O)N=C2S1 | -3.99% (inactive)
24 | O=C(/C=C/c1ccc2c(c1)OCO2)c1c(O)n(CCc2ccccc2)c(=O)[nH]c1=O | -11.3% (inactive)
25 | COc1ccc(N2C(=O)c3cccc4c(N(C)CCO)ccc(c34)C2=O)cc1 | 7.74% (inactive)
26 | N#Cc1c(-c2ccccc2)ccnc1Oc1ccccc1 | -3.15% (inactive)
27 | Brc1ccc(/C=N/c2nc3ccccc3n2CCN2CCOCC2)cc1 | -2.81% (inactive)
28 | O=C1C2C3C=CC(C3)C2C(=O)N1CCN1CCN(S(=O)(=O)c2ccc3ccccc3c2)CC1 (stereo not drawn) | -0.268% (inactive)
